PubChem BioAssay AID2012 (Sanford-Burnham Center for Chemical Genomics, 2009)
In all, about 290,000 compounds went through this assay and about 2,700 (0.93%) were called active. The sample holds actives, similar compounds and a random draw of the others, so the mix is not that of the screen. How the calls were made is not given here.

Biological target: Eukaryotic translation initiation factor 4H (Homo sapiens) (UniProt Q15056)
Test: eIF4H binding inhibition – biochemical, uHTS, fluorescence polarization, translation initiation inhibitor project, primary screen (AID 2012);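 further: calls also rest on retests at 20 µM and on dose response follow-up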
Conditions: eIF4H fluorescence polarization binding assay, stronger effect = higher value

## CN1CCC(OC(=O)c2cccc(F)c2)CC1
At 35 µM
  inhibition: -5.1% (inactive)

## Oc1cc2c(cc1CN1CCN(c3ccccc3)CC1)OCO2
At 35 µM
  inhibition: -8.2% (inactive)

## CCCCn1c(O)c(C(CC)=NCc2ccco2)c(=O)[nH]c1=O
At 35 µM
  inhibition: 9.5% (inactive)

## CC1(C)Cc2c(C#N)c(N3CCNCC3)nc(-c3ccco3)c2CS1
At 35 µM
  inhibition: 84.6% (active)
Confirmation average, at 20 µM
  inhibition: 77.5%

## c1ccc(CCNC2CCCCCC2)cc1
At 35 µM
  inhibition: 11% (inactive)

## CCC(=NCc1ccco1)c1c(O)n(Cc2ccccc2)c(=O)[nH]c1=O
At 35 µM
  inhibition: 67.3% (active)
Confirmation average, at 20 µM
  inhibition: 73.8%

## CC/C(=N\NC(=O)c1ccccc1O)c1c(O)n(Cc2ccccc2)c(=O)[nH]c1=O
At 35 µM
  inhibition: 43.2% (inactive)

## COc1ccc(CN2C(=O)NC(=O)/C(=C\c3ccc(OC)c(OC)c3OC)C2=O)cc1
At 35 µM
  inhibition: 9% (active)
Confirmation average, at 20 µM
  inhibition: 60.4%

## CN(C)C(=O)Oc1ccc2c(c1)O/C(=C\c1ccccc1)C2=O
At 35 µM
  inhibition: -7% (inactive)

## CC(=NCC1CCCO1)c1c(O)n(-c2ccccc2)c(=O)[nH]c1=O (centres undefined)
At 35 µM
  inhibition: -5.3% (inactive)

## C=CCN1C(=O)NC(=O)/C(=C/c2ccc(OCC(=O)Nc3ccc(C)cc3)cc2)C1=O
At 35 µM
  inhibition: -6.2% (inactive)

## COc1cccc(C(=O)N2C[C@H]3C[C@@H](C2)c2cccc(=O)n2C3)c1
At 35 µM
  inhibition: 18.7% (inactive)

## Cc1ccc(S(=O)(=O)N(C)c2ccc(C(=O)NCC3(N(C)C)CCCCC3)cc2)cc1
At 35 µM
  inhibition: 0.5% (inactive)

## O=[N+]([O-])c1cnc2ccc3ccccc3c2c1
At 35 µM
  inhibition: 1.5% (inactive)

## COc1ccc(N2C(=O)/C(=C/c3ccco3)C(=O)NC2=S)cc1
At 35 µM
  inhibition: 74.6% (active)
Confirmation average, at 20 µM
  inhibition: 76.5%

## Cc1cc(/C=C2/C(=O)NC(=O)N(Cc3ccco3)C2=O)c(C)n1-c1ccc(C(=O)O)cc1
At 35 µM
  inhibition: 84% (inactive)
Confirmation average, at 20 µM
  inhibition: 42.8%

## CN(c1ccccc1)c1ccc([N+](=O)[O-])c2nonc12
At 35 µM
  inhibition: 9.8% (inactive)

## CCC(=NCCc1ccccc1)c1c(O)n(C2CCCCC2)c(=O)[nH]c1=O
At 35 µM
  inhibition: -8% (inactive)

## CCN1CCN(Cc2cc(OC)c3c(c2)OCO3)CC1
At 35 µM
  inhibition: 10.2% (inactive)

## O=C1NC(=O)N(Cc2ccco2)C(=O)/C1=C\c1cccn1CCOc1ccccc1
At 35 µM
  inhibition: 49.4% (inactive)

## CC(=O)c1c(O)n(C2CCCCCC2)c(=O)[nH]c1=O
At 35 µM
  inhibition: 82% (active)

## O=c1c2ccccc2nc(/C=C/c2ccc(F)cc2)n1-c1ccccc1O
At 35 µM
  inhibition: 18.9% (inactive)

## COc1ccc2[nH]c3c(c2c1)CCN[C@H]3C
At 35 µM
  inhibition: -4.1% (inactive)

## CC(=O)Nc1ccc(C(=O)C(Cc2ccccc2)N(C)C)cc1 (centres undefined)
At 35 µM
  inhibition: -9.3% (inactive)
